According to PubChem BioAssay AID1347417 (National Center for Advancing Translational Sciences (NCATS), 2020):
Among all 120,000 compounds or so, about 5,300 (4.4%) were called active. Not shown: some 22% with an inconclusive outcome. Only a selection was taken, and actives are over-represented in it overall. Unmarked numbers belong to inactive results. Calls follow the shape of the dose curve; as a rule, active = well fitted inhibition curve with a large enough effect; inconclusive = small, poorly fitted or top-dose-only effect; inactive = no such curve, though single readings can be large or run the other way.

Test: qHTS Primary assay for Inhibitors of Plasmodium falciparum Dd2 growth in vitro; also: nearly all actives have a fitted effect of over 65% in size;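 as to activity, negative = inhibition: plate controls were DMSO vehicle for no effect and reference drug for full effect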
Conditions: P. falciparum Dd2 growth, SYBR Green, 72 h; series mostly up to 28.9 µM; activity, negative = inhibition: at the top concentration
Method in brief: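 Infected erythrocytes (Dd2, 0.3% parasitemia, 2.5% hematocrit final) are added to compound in RPMI-1640/Albumax II medium, grown 72 h at 37C in low oxygen, then lysed with saponin/Triton-X containing SYBR Green and read by fluorescence.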
Potency is read from the fitted curve at half-maximal effect.

SMILES | activity, negative = inhibition | outcome | Potency
Cc1ccc(C)c(Oc2c(C(F)(F)F)oc3c(CN4CCN(C)CC4)c(O)ccc3c2=O)c1 |  |  | 0.501 µM (active)
O=C1CC2(CCN(C(=O)CCn3ccccc3=O)C2)C(=O)N1 (centres undefined) | -9.42% |  | 
O=C(O)c1c(CNCc2cccc(F)c2)c2ccccc2n1Cc1ccccc1 | -17% |  | 
COc1cc(C)ccc1OCCSc1nc2ccc(NC(=O)c3ccc(C)cc3)cc2s1 | -22.7% |  | 
COc1ccc(-c2cc3nc4c(c(=O)n3[nH]2)CN(C(=O)c2ccc(C)nc2)CC4)cc1 | -16.8% [at 5.79 µM] |  | 
O=C(NC1CCCN(c2cc(-c3ccc(Cl)cc3)[nH]n2)C1)c1ccncc1 (centres undefined) | -9.77% |  | 
CCOc1ccc2c(n1)CCN(C(=O)C(C)C)C2 | 7.45% |  | 
Cc1nn2c(c1-c1ccnn1C(C)C)N(CC1CCOCC1)CCC2 | -17% [at 44.1 µM] |  | 
Cc1ccc(Cl)cc1N(C)C(=O)C1CCCN(c2ncnc3onc(-c4ccc(F)cc4)c23)C1 (centres undefined) |  |  | 8.91 µM (active)
Cc1nc(-c2ccc(Cl)cc2)n(Cc2cc(F)cc(F)c2)c(=O)c1CCO | -10.6% |  | 
O=C(CN1C(=O)C(c2ccccc2)=NC12CCCC2)N1CCN(c2ccccc2)CC1 | 32.9% |  | 
Cc1ccc2c(C)c(C(=O)N3CCCn4cncc4C3)oc2c1 | -21.1% |  | 
O=C1Cc2c(-c3ccc(Oc4ccccc4)cc3)n[nH]c2CN1CCc1ccncc1 |  |  | 11.2 µM (active)
CC(C)c1ccc(C2CC(=O)N3CN(C4CCCCC4)CSC3=C2C#N)cc1 (centres undefined) |  |  | 11.2 µM (active)
Cc1ccc2nc3n(c2c1)[C@@H](CNC(=O)c1ccc(C#N)cc1)COC3 |  | inactive [at 44.1 µM] | 
Cc1ccccc1CNC(=O)c1ccc2c(c1)N(C)C1CCCCN1C2=O (centres undefined) |  |  | 4.47 µM (active)
O=c1[nH]c(C2CCCN(Cc3ccccn3)C2)nn1-c1ccc(Cl)cc1 (centres undefined) |  |  | 1.41 µM (active)
COC(=O)[C@@H](Cc1cccnc1)NC(=O)[C@H]1CN(S(=O)(=O)c2ccccc2)CCN1C(=O)N1CCOCC1 | -6.53% |  | 
O=C(O)c1ccc(CSc2nc3cccnc3n2Cc2cccc(F)c2)cc1 | -8.45% |  | 
COc1ccc(-c2noc([C@@H]3CCCN3C(=O)CCc3ccccc3)n2)cc1 |  | inactive | 
COc1ccc(-c2noc(CC3CCN(C(=O)Cc4ccc(C)cc4)CC3)n2)cc1 | -16% |  | 
Cc1cc(=O)[nH]c(NCCNC(=O)c2cc(-c3cccn3C)n[nH]2)n1 | 0.81% |  | 
COc1ccc([C@@H]2CN(C(=O)c3c(C)noc3C)[C@@H]3C4CCN(CC4)[C@@H]32)cc1 | -8.25% |  | 
O=C(Cc1ccc(OC(F)(F)F)cc1)N1CC2CC(C1)[C@H]1CCCC(=O)N1C2 (some centres undefined) |  | inactive | 
COc1ccc(-c2c(C)c3ccc(O)c(CN4CCCC4)c3oc2=O)cc1OC | -20.1% |  | 

SMILES | activity, negative = inhibition | outcome | Potency
COc1ccc(-c2nccc3c(=O)cc(N(C)c4ccccc4)oc23)cn1 |  | inactive | 
O=C(c1cc(F)ccc1F)N1CCC2(CC1)CC(N(Cc1ccccc1)C1CC1)CCO2 (centres undefined) | -7.48% |  | 
Cc1nc2ncccn2c1C(=O)N[C@@H]1CCOC[C@H]1Oc1ccccn1 | -3.97% |  | 
COc1cccc(C(=O)N2CCC(Oc3ccc(C(=O)N4CCOCC4)cn3)CC2)c1 | 35% |  | 
Cc1ccc(-c2nnc(C3CN(C(=O)c4cc(C)cc(C)c4)CC34CCOCC4)o2)cc1 (centres undefined) | -5.46% |  | 
Cc1cccc(C)c1NC(=O)N1CCC(OC2CCN(S(C)(=O)=O)CC2)CC1 | -4.93% |  | 
O=C(NCc1ccco1)[C@@H]1Cc2nc[nH]c2CN1CCCc1ccccc1 |  |  | 7.94 µM (active)
CN(C)c1nc2c(c(=O)[nH]1)CCN(Cc1ccncc1)CC2 |  | inactive [at 5.79 µM] | 
Cc1cc(C)cc(C(=O)NCCc2noc(C)n2)c1 |  | inactive | 
CC(NC(=O)c1noc(-c2ccc(F)cc2)n1)c1ccc(F)cc1 (centres undefined) |  | inactive; activator; fitted 0.8913 uM | 
O=C1CN(Cc2cc3cc4c(cc3[nH]c2=O)OCO4)CCCN1 | -6.4% |  | 
Cc1ccc(NC(=O)c2cc3n(n2)CC(c2ccc4c(c2)OCO4)OC3)cc1C (centres undefined) | -22.5% |  | 
CNC(=O)[C@@H]1CN(C(=O)Cc2cccnc2)C[C@H]1COC | 22.4% |  | 
CCN(CCCNC(=O)Cn1ncc2c([nH]c3ccccc32)c1=O)c1cccc(C)c1 | -14.7% |  | 
Cc1ccc(S(=O)(=O)c2cn(Cc3ccccc3)c3cc(N4CCCC4)c(F)cc3c2=O)c(C)c1 |  |  | 12.6 µM (active)
O=C(NC1CCCCCC1)c1ccc2c(c1)CC(=O)N2Cc1cccc(F)c1 | -19.4% |  | 
Cc1cc(C)n(CC(=O)N2CC[C@@H]3CN(S(C)(=O)=O)[C@@H]3C2)n1 | 25.9% |  | 
CCc1nc2ccc(C(=O)N3CCN(c4cccc(Cl)c4)CC3)cc2nc1CC | -17.5% |  | 
O=C(N[C@@H]1CCC[C@@H]1C(=O)N1CCN(c2ccccc2F)CC1)c1ccncc1 | -23.6% |  | 
Cc1ccc(Cl)cc1N1CCN(C(=O)c2cccn3c(=O)c4cc(Cl)ccc4nc23)CC1 | 8.94% |  | 
COCCC(=O)NCCC1CCN(C(=O)Nc2ccccc2F)CC1 | 1.23% |  | 
COc1ccc(OCC2CCN(CC3(O)CCCNC3)CC2)cc1 (centres undefined) |  |  | 12.6 µM (active)
CCN1c2cc(C(=O)Nc3ccc(SC)cc3)ccc2C(=O)N2CCCCCC21 (centres undefined) | -3.15% |  | 
CN1C(=O)[C@H]2CN(Cc3ccccc3Cl)C[C@H]2C1=O | -8.61% |  | 
